# According to ChEMBL document CHEMBL3988442, “University of Dundee, Small-Polar-MMV Screening Library” (2021):
# For some assays here: Results with a measured potency or affinity are listed apart.
# Assays:
# [1] = target: T1, Methionyl-tRNA synthetase, putative (Leishmania donovani (strain BPK282A1)) (UniProt E9BF75); experiment: Leishmania donovani Methionine tRNA synthetase (LdMetRS):v7. Dose response assay; assay type: functional; design: conc 80 nM, time 150 minutes
# T1 sequence (whole entry): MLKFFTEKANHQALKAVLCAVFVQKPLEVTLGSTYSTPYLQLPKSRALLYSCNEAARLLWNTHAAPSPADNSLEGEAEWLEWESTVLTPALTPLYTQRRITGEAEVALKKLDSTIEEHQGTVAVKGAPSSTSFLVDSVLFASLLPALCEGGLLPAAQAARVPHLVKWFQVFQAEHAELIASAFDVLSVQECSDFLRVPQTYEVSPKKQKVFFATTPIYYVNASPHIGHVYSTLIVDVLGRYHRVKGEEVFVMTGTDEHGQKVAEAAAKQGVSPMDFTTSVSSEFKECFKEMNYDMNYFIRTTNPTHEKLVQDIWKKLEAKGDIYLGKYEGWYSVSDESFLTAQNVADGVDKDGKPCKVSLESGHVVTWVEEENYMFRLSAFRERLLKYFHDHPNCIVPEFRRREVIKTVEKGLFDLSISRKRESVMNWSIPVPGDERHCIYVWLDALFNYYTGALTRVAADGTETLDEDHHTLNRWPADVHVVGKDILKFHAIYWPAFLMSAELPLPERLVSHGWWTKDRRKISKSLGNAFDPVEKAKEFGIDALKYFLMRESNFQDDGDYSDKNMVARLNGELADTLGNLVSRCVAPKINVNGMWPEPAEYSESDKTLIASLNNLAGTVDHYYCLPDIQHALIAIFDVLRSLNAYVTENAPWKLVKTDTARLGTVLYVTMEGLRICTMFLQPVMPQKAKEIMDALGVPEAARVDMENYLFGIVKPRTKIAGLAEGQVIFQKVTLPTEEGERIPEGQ
# [2] = target: Protein translocase subunit SecA (Escherichia coli (strain K12)) (UniProt P10408); experiment: Assay to Identify E. coli SecA ATPase Inhibitors; assay type: functional; design: scale not given: direction of the effect not stated beside the values; conditions: 30 µM
# [3] = target: T2, Ubiquitin-activating enzyme e1, putative (Leishmania donovani (strain BPK282A1)) (UniProt E9BSI1); experiment: Leishmania donovani Ubiquitin Activating Enzyme (LdE1); assay type: functional; design: scale not given: direction of the effect not stated beside the values; conditions: 30 µM
# T2 sequence (whole entry): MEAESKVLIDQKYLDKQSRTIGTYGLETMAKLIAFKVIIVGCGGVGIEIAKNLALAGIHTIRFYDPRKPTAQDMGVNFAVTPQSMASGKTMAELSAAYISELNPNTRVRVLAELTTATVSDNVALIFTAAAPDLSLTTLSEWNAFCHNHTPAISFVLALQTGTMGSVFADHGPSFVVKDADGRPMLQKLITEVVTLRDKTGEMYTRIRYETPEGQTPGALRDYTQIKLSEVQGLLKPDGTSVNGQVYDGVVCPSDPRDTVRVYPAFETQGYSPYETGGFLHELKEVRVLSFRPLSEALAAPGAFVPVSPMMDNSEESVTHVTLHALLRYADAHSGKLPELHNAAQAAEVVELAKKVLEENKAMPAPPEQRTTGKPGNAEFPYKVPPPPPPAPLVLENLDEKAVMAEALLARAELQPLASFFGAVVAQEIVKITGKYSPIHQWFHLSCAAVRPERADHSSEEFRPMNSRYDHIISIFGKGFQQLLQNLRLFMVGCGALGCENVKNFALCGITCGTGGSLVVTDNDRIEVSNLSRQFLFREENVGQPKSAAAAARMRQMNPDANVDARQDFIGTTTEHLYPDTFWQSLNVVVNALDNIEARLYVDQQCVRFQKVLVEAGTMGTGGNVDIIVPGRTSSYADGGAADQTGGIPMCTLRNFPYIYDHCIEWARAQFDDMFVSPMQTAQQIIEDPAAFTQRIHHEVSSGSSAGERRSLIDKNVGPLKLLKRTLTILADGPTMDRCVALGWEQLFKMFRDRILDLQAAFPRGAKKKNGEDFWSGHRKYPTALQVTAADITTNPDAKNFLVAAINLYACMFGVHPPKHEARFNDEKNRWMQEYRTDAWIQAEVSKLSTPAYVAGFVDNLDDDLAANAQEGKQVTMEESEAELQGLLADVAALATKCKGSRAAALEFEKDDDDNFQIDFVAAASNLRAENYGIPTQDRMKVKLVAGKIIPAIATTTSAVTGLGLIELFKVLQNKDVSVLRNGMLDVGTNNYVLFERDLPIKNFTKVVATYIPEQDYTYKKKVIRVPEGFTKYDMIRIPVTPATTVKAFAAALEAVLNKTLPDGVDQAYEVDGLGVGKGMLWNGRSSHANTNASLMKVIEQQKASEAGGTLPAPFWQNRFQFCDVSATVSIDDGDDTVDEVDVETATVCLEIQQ
# [4] = target: AMP-activated protein kinase, AMPK (Homo sapiens) (UniProt P54646+O43741+P54619+Q9UGJ0+Q9Y478+Q13131+Q9UGI9); experiment: AMP-dependent Kinase enzyme assay. An in vitro enzyme assay that detects ADP turnover that is directly proportional to AMPK activity. This uses naive AMPK that is activated during the assay with MK-8722; assay type: functional; design: scale not given: direction of the effect not stated beside the values; conditions: 30 µM
# [5] = target: Sialic acid-binding Ig-like lectin 9 (Homo sapiens) (UniProt Q9Y336); experiment: Hs-Siglec9 ALPHAscreen SOP 20170721; design: scale not given: direction of the effect not stated beside the values; conditions: 10 µM
# Trypanosoma cruzi = experiment: Trypanosoma cruzi phosphomannomutase and mannose-1-phosphate guanylyltransferase assay; assay type: functional; design: scale not given: direction of the effect not stated beside the values; conditions: 10 µM
# [6] = target: T3, Arginase-2, mitochondrial (Homo sapiens) (UniProt P78540); experiment: in vitro enzyme assay to detect the production of urea directly proportional to the activity of Arginase II; assay type: functional; design: scale not given: in the data most compounds retested in dose-response had high values; conditions: 33.3 µM
# T3 sequence (whole entry): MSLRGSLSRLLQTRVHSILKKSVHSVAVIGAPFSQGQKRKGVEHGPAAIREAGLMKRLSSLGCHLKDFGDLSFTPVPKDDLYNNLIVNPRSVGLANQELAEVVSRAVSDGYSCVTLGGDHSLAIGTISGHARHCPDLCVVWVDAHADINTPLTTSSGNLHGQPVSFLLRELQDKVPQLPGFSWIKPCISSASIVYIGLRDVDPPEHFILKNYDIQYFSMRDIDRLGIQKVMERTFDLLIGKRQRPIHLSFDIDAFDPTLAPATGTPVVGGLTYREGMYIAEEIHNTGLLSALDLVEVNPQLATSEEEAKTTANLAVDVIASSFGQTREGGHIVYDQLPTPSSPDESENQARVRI
# [7] = target: T4, Proteasome subunit beta (Trypanosoma cruzi) (UniProt O96673); experiment: Trypanosoma cruzi proteasome chymotrypsin-like activity (TcProtChymo) assay.; assay type: functional; design: scale not given: in the data most compounds retested in dose-response had high values; conditions: 9.37 µM
# T4 sequence (whole entry): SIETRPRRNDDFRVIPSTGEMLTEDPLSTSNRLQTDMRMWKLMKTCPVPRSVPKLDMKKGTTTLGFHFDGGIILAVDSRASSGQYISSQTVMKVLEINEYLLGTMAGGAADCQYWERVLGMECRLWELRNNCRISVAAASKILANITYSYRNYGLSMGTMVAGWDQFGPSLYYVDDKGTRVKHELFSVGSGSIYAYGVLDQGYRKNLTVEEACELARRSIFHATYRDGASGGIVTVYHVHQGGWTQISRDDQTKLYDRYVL
# Homo sapiens = species: Homo sapiens; experiment: To identify inhibition of the IFN signalling (Jak-Stat) pathway via expression of an eGFP reporter gene under the control of an IFN-stimulated response element (ISRE) containing MxA promoter.; assay type: functional; design: scale not given: direction of the effect not stated beside the values; conditions: 30 µM
# [8] = target: T5, Tyrosyl-tRNA synthetase, putative (Trypanosoma cruzi (strain CL Brener)) (UniProt Q4DSP6); experiment: Trypanosoma cruzi tyrosyl tRNA synthetase (TcYRS) _High Tyrosine SOP; assay type: functional; design: scale not given: in the data most compounds retested in dose-response had high values; conditions: 30 µM
# T5 sequence (whole entry): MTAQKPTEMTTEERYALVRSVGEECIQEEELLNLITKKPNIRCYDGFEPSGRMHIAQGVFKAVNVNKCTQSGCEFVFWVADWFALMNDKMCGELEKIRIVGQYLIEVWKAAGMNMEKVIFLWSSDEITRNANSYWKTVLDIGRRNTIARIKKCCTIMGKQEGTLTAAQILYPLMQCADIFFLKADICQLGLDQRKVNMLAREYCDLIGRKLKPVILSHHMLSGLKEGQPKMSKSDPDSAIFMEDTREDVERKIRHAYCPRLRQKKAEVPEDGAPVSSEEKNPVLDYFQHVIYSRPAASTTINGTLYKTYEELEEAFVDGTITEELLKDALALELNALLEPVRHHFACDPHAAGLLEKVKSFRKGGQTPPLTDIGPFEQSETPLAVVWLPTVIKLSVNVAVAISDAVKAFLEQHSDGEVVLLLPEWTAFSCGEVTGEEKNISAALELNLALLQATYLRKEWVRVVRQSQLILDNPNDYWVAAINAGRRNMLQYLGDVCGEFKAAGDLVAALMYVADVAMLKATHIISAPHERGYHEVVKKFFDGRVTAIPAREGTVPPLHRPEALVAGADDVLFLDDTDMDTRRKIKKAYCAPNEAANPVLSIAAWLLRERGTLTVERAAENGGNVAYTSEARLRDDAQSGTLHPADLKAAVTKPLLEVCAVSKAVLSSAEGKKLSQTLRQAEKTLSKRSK
# [9] = target: T5, Tyrosyl-tRNA synthetase, putative (Trypanosoma cruzi (strain CL Brener)); experiment: Trypanosoma cruzi tyrosyl tRNA synthetase (TcYRS) SOP; assay type: functional; design: scale not given: direction of the effect not stated beside the values; conditions: 30 µM
# [10] = target: Chromo domain-containing protein 1 (Saccharomyces cerevisiae (strain ATCC 204508 / S288c) (Baker's yeast)) (UniProt P32657); experiment: ScCHD-1 Enzyme Inhibition Assay; assay type: functional; design: scale not given: in the data most compounds retested in dose-response had high values; conditions: 30 µM
# Chromo domain-containing protein 1 (Saccharomyces cerevisiae (strain ATCC 204508 / S288c) (Baker's yeast)), sequence (P32657 whole entry, the tested form may be a part): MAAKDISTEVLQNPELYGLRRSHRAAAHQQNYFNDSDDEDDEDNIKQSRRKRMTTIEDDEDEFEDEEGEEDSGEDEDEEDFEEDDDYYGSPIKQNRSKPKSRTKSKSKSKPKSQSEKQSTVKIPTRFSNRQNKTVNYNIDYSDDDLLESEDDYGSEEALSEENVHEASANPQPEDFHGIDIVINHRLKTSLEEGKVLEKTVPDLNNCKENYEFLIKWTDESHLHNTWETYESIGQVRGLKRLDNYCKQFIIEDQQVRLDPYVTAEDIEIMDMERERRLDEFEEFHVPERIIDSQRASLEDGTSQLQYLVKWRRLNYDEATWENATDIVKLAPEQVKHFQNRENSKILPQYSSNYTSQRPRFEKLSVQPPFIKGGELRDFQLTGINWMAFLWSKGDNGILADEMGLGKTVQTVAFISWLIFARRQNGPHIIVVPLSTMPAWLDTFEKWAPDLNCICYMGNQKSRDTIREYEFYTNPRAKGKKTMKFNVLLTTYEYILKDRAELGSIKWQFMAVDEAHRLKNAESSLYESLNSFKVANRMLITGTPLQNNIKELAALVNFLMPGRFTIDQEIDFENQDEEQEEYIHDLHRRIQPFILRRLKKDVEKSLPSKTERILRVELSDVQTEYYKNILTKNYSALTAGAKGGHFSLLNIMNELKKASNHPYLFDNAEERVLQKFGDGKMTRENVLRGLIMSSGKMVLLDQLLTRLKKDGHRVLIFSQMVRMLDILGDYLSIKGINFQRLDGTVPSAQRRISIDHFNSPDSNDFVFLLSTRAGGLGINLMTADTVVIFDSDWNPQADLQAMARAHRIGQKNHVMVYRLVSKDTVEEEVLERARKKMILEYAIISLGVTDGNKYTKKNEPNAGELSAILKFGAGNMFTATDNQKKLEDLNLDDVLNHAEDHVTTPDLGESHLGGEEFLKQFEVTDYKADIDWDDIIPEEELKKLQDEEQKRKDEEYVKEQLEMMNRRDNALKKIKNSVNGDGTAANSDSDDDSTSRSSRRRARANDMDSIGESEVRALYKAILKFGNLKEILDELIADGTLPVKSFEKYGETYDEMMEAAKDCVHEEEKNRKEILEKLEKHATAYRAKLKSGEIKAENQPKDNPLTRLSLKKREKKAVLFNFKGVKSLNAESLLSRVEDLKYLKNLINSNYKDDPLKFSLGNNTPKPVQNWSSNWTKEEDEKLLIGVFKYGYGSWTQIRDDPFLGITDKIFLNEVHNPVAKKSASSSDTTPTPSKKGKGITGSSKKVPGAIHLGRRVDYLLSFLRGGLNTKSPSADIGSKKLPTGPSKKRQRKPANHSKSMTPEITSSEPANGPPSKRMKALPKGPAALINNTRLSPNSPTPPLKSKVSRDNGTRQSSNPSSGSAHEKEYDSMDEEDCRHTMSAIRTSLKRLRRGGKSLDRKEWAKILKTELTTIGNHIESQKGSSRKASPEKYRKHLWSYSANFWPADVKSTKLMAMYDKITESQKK
# Sialic acid-binding Ig-like lectin 9 (Homo sapiens), sequence (Q9Y336 whole entry): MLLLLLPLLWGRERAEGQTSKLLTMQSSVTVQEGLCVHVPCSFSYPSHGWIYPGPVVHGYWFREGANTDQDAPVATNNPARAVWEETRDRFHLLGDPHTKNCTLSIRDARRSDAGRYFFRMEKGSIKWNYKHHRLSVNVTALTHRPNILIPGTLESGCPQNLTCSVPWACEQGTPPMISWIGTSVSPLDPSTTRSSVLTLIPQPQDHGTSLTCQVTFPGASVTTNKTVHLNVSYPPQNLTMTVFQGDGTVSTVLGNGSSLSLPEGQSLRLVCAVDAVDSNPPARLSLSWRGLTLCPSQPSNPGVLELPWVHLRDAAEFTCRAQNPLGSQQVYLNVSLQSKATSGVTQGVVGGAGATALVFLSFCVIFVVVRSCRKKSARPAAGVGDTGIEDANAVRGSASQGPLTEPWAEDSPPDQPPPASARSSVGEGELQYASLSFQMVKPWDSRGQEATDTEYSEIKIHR
# Protein translocase subunit SecA (Escherichia coli (strain K12)), sequence (P10408 whole entry): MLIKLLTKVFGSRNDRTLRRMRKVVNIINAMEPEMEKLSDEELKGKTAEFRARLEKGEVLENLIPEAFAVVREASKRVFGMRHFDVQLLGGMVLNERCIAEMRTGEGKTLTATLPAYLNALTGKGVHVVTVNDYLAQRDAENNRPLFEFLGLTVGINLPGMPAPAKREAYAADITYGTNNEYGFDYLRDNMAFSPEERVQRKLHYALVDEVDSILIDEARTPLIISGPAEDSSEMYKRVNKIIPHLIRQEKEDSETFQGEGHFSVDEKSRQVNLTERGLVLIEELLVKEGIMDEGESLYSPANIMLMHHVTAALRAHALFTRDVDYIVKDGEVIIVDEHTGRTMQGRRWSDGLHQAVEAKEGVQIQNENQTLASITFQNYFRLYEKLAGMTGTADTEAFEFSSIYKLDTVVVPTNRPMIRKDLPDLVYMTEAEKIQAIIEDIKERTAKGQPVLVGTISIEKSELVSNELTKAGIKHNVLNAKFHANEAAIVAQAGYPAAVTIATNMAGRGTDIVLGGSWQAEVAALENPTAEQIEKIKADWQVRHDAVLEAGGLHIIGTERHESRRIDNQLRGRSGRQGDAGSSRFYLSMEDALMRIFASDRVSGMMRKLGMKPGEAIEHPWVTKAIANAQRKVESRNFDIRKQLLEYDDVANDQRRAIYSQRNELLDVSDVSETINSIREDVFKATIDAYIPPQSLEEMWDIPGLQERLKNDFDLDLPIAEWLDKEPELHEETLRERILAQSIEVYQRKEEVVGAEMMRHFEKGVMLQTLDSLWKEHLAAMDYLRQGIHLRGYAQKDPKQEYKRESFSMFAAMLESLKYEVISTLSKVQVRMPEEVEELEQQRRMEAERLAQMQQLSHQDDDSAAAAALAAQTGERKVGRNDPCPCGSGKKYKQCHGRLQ
structure (smiles),measurement,setting,value
CC(C)Cc1ncc(CNc2cnccc2CO)s1,PXC50,[1]; MAX_EFFECT 2.711323764,< 4
same,PXC50,[1]; MAX_EFFECT 4.081632653,< 4
same,PXC50,[1]; MAX_EFFECT 4.798464491,< 4
same,PXC50,[1]; MAX_EFFECT 7.246376812,< 4
same,PXC50,[1]; MAX_EFFECT 9.632224168,< 4
COc1ccccc1C(=O)NC(c1ccccn1)[C@H]1CC[C@H](CN)CC1 (stereo partly specified),PXC50,"[1]; BOTTOM -1.193557467, HILLSLOPE 1.40396169, MAX_EFFECT 57.36568458, TOP 100.0",4.08
same,PXC50,"[1]; BOTTOM -5.444679276, HILLSLOPE 1.669546179, MAX_EFFECT 75.83892617, TOP 100.0",4.3
same,PXC50,"[1]; BOTTOM -12.31313032, HILLSLOPE 1.366255023, MAX_EFFECT 79.86111111, TOP 100.0",4.41
same,PXC50,[1]; MAX_EFFECT 0.790513834,< 4
same,PXC50,[1]; MAX_EFFECT 6.349206349,< 4
Cc1cc(C)c(CNC(=O)N2CCCC2c2cccn2C)c(=O)[nH]1 (stereo unspecified),PXC50,"[1]; BOTTOM 1.39525403, HILLSLOPE 1.863289847, MAX_EFFECT 51.97132616, TOP 100.0",4.01
same,PXC50,"[1]; BOTTOM -10.14330359, HILLSLOPE 0.427510045, MAX_EFFECT 50.72463768, TOP 100.0",4.22
same,PXC50,[1]; MAX_EFFECT 28.8676236,< 4
same,PXC50,[1]; MAX_EFFECT 30.90211132,< 4
same,PXC50,[1]; MAX_EFFECT 48.51485149,< 4
same,Percent Effect,[2],-1.81%
same,Percent Effect,[3],8.86%
same,Percent Effect,[4],3.05%
same,Percent Effect,[5],2.38%
same,Percent Effect,Trypanosoma cruzi,2.97%
same,Percent Effect,[6],3.66%
same,Percent Effect,[7],10.6%
same,Percent Effect,Homo sapiens,-3.9%
same,Percent Effect,[8],13.5%
same,Percent Effect,[9],27.9%
same,Percent Effect,[10],-14.4%
